Test results from PubChem BioAssay AID1963822 (ICCB-Longwood Screening Facility, Harvard Medical School, 2024).
Several values for one entry are separate records, joined by “and”; a condition that tells them apart may be missing. Identical values can stand only once. About 90 (0.2%) of roughly 55,000 compounds were called active. No rule for the calls is given here. The list comes from a sample in which actives are over-represented; it also holds similar structures and randomly drawn compounds. More than one record can exist for a structure, and the calls need not agree.

Experiment: anaerobic choline-dependent bacterial growth inhibition – minimal medium, absorbance (AID 1963822)
Settings: Gram-negative bacterium anaerobic choline minimal medium
[1] = measured here: choline growth z-score, timepoint 1, stronger effect = lower value

Row | SMILES | z-score (stronger effect = lower value) | z-score [1]
1 | COc1ccc(-c2noc(-c3ccc[nH]c3=O)n2)cc1OC | 1.32 (inactive) | 1.18
2 | O=C(Nc1ccccc1F)C1CC(=O)N(CCc2c[nH]c3ccc(F)cc23)C1 (stereo not drawn) | -0.07 (inactive) | 0.17
3 | Cc1csc2ncc(C(=O)N3CCCCCC3)c(=O)n12 | -0.29 (inactive) | -0.07
4 | COCC(=O)Nc1ccc(-c2nc3ccccc3s2)cc1 | -0.9 (inactive) | -0.43
5 | O=C(O)c1cc(N2CCN(c3ccc(Cl)cc3)CC2)ccc1NC(=O)C1CCC1 | 0.22 (inactive) | 0.14
6 | Cc1ccc(C(C)C)c(OC(C)C(=O)Nc2onc3c2CCCC3)c1 (stereo not drawn) | -0.74 (inactive) | -0.51
7 | Cc1ccccc1C1CC(=O)c2cnc3c(-c4ccc(F)cc4)c(C)nn3c2C1 (stereo not drawn) | 0.81 (inactive) | 0.27
8 | CCCN1C(=O)c2ccccc2Sc2cc(-c3noc(/C=C/c4ccccc4)n3)ccc21 | -0.13 (inactive) | 0.3
9 | CCOc1ccc(S(=O)(=O)NC(C)C)cc1-c1nc(C)no1 | 0.37 (inactive) | -1.19
10 | CCN1C(=O)c2ccccc2Sc2cc(-c3noc(-c4ccc5c(c4)OCO5)n3)ccc21 | 0.5 (inactive) | 0.22
11 | CCc1ccc(-c2ccc(=O)[nH]n2)cc1S(=O)(=O)N1CCOCC1 | -0.21 (inactive) | -0.65
12 | Brc1ccc(-c2nn[nH]n2)cc1 | -1.32 (inactive) | -1.04
13 | O=S(=O)(c1ccc2c(c1)-c1oncc1CO2)N1CCN(C(c2ccccc2)c2ccccc2)CC1 | 0 (inactive) | -0.77
14 | CCCN(CCC)CCNc1cc(C)nc2c(-c3ccccc3OC)c(C)nn12 | 1.1 (inactive) | -0.02
15 | CCC(=O)NCCc1nc2cc(NC(=O)C3CCCCC3)ccc2n1C | -0.79 (inactive) | -0.11
16 | COc1ccnc2c1c(=O)n(CC(=O)N1CCCc3ccccc31)c(=O)n2C | 1.04 (inactive) | 0.31
17 | COc1ccc(NC(=O)CSc2nc3ccccc3n2Cc2ncc(C)c(OC)c2C)cc1 | 0.8 (inactive) | 0.74
18 | CCN1CCN(C(=O)c2cc(C)n(CCN3CCCC3)c2C)CC1 | -1.12 (inactive) | -1.13
19 | CCCn1c(=O)c2ccccc2n2c(=O)n(CC(=O)c3ccc(C)cc3C)nc12 | -0.82 (inactive) | -0.89
20 | O=c1c(S(=O)(=O)c2ccc(F)c(Cl)c2)c[nH]c2c(F)cc(Cl)cc12 | -1.66 (inactive) | -1.06
21 | CCOC(=O)c1cnn(CCOC(=O)COC)c1NC(=O)COC | 0.06 (inactive) | 0.2
22 | CC(=O)Nc1ccc(S(=O)(=O)N2CCN(Cc3nc4cccnc4n3-c3ccc(C)cc3)CC2)cc1 | 0.91 (inactive) | -0.17
23 | CCC(C)(C)NC(=O)CN(C)S(=O)(=O)c1cc2c(cc1Cl)NC(=O)CO2 | 0.45 (inactive) | -0.29
24 | COc1cccc(-c2nn(Cc3ccc(C)cc3)c(=O)c3noc(C)c23)c1 | 1.18 (inactive) | -0.21
25 | CCN(CCCNC(=O)c1cccn2c(=O)c3ccccc3nc12)c1cccc(C)c1 | 1.29 (inactive) | 1.6

Row | SMILES | z-score (stronger effect = lower value) | z-score [1]
26 | Cc1nc(Nc2ccccc2)nc2c1C(=O)CC(C)C2 (stereo not drawn) | 0.7 (inactive) | 0.46
27 | O=C(NCCN1CCOCC1)C1CCN(c2cncnc2N2CCCCC2)CC1 | 0.71 (inactive) | 0.79
28 | Cc1ccc(N2CC(c3nc(-c4ccc(N5CCCC5)cc4)no3)CC2=O)cc1C (stereo not drawn) | 0.33 (inactive) | 0.93
29 | O=C(Cc1nnc(NC(=O)Nc2cccc(Cl)c2)s1)NCc1ccccc1 | 0.49 (inactive) | 0.9
30 | O=C(CN(Cc1ccccc1)S(=O)(=O)c1ccc(Br)cc1)N1CCN(c2ccc(F)cc2)CC1 | 0.95 (inactive) | 0.76
31 | CCOC(=O)C1CCCN(C(=O)Cn2c(=O)c3ccccc3n3c(=S)sc(-c4ccccc4)c23)C1 (stereo not drawn) | 0.91 (inactive) | 0.36
32 | CCOc1ccc(-c2cc(C(=O)Oc3ccc(OC)cc3)no2)cc1 | -0.02 (inactive) | 0.37
33 | CCN(CC)C(=O)CSc1nnc2c3ccccc3nc(-c3ccccc3)n12 | 2.11 (inactive) | 1.21
34 | O=C1Nc2ccccc2Oc2cc(Cl)c(S(=O)(=O)N3CCCC3)cc21 | 1.05 (inactive) | -0.01
35 | Cc1sc2cc(C(=O)NCCN3CCN(C)CC3)[nH]c2c1CN1CCCCC1 | -0.21 (active) | -4.45
36 | O=C(COc1ccccc1)Nc1noc(-c2ccc(Cl)cc2)n1 | -0.07 (inactive) | -0.68
37 | COc1ccc2nc(-n3nc(C)c4c3NC(=O)CC4c3cc(Br)ccc3OC)sc2c1 (stereo not drawn) | -0.06 (inactive) | 0.15
38 | CCc1nc(-c2ccc(C(=O)NCC(=O)Nc3ccc(Cl)cc3)cc2)no1 | -0.03 (inactive) | -0.94
39 | CC(C)NC(=O)N1CCCC(c2cccc(C(=O)NCc3ccc(Cl)cc3)c2)C1 (stereo not drawn) | 0.72 (inactive) | 0.1
40 | COc1cc2[nH]c(=O)n(CCCC(=O)NCCCN3CCN(c4cccc(Cl)c4)CC3)c(=O)c2cc1OC | -0.27 (inactive) | 0.11
41 | CN1CCC[C@@H]1CCO[C@](C)(c1ccccc1)c1ccc(Cl)cc1 | -1.24 (inactive) and -1.63 (active) and 0.92 (inactive) | 0.36 and -2.85 and -1.59
42 | Cc1nc(N2CCCC2)ncc1C(=O)N1CCCCC1 | 0.92 (inactive) | -0.25
43 | CCCCOc1ccccc1C1CC(=O)Nc2c1c(C)nn2-c1ccc2nncn2n1 (stereo not drawn) | 0.78 (inactive) | 0.83
44 | COc1ccc(NC(=O)c2ccc(-c3nc(-c4ccccc4)no3)cc2)cc1 | -1.61 (inactive) | -1.39
45 | CCOC(=O)c1ccc(NC(=O)CSc2nnc(NC(=O)NC3CCCCC3)s2)cc1 | 0.1 (inactive) | 0.31
46 | Cc1cc(C)c2nc(C)cc(C(=O)NC3CC3)c2c1 | 1.05 (inactive) | 0.53
47 | Cc1ccc(-n2cc(C(=O)O)c3ccccc3c2=O)cc1 | 1.03 (inactive) | 0.91
48 | CCOC(=O)c1cnc2c(-c3ccccc3)c(COc3ccccc3)nn2c1N | -0.05 (inactive) | -0.12
49 | O=C(CSc1ccccc1)N1CCN(Cc2cc(=O)n3nc(-c4ccccc4F)sc3n2)CC1 | 0.75 (inactive) | 0.13
